Values without a mark were called inactive. Results filed as inconclusive are left out. Where a call stands in place of a potency, no number is given. The source made the active and inactive calls. Unless noted, the call rests on the fitted dose curve; in most records, active means well fitted curve in the direction sought with a large enough effect in the repeat runs; inconclusive means weak or mixed curves; inactive means no such curve, though single readings can be large; an effect the other way counts as inactive or inconclusive.
Experiments:
[1] = qHTS RealTime-Glo MT Cell Viability Assay in HEK293 cells - 24 hour (AID 1224886); further: top concentration of the series differs between compounds; nearly all actives have a fitted effect of over 50% in size
Summary of the method: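 Reads taken at 0, 8, 16, 24, 32 and 40 h from the same wells. HEK293 cells (600/well) carried RealTime-Glo reagents from seeding, with compound added after a 5 h settle at 37 C.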

[2] = qHTS RealTime-Glo MT Cell Viability Assay in HEK293 cells - 8 hour (AID 1224887); further: top concentration of the series differs between compounds; nearly all actives have a fitted effect of over 50% in size
Summary of the method: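 Nonlytic bioluminescent viability monitoring. HEK293 at 600 cells/well with reagent; 5 h settle; compound transfer by pintool; plates held at 37 C and read at set time points.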

[3] = A CellTox Green Cytotoxicity Assay to monitor cytotoxicity in HEK293 cells - 16 hour (AID 1224888); further: nearly all actives have a fitted effect of over 35% in size
Summary of the method: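 Cytotoxicity was tracked continuously in HEK293 cells by a DNA-binding dye excluded from viable cells. Compounds were transferred in DMSO 5 h after seeding; fluorescence was recorded at intervals up to 40 h.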

[4] = qHTS RealTime-Glo MT Cell Viability Assay in HepG2 cells - 0 hour (AID 1224889); further: nearly all actives have a fitted effect of over 50% in size
Summary of the method: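 HepG2 suspension premixed with RealTime-Glo reagents is plated at 600 cells per well and left 5 h at 37 C/5% CO2. Compounds in DMSO then go in, and bioluminescence reflecting viable cell number is recorded over 40 h.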

[5] = A CellTox Green Cytotoxicity Assay to monitor cytotoxicity in HepG2 cells - 8 hour (AID 1224890); further: nearly all actives have a fitted effect of over 45% in size
Summary of the method: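 Real-time, homogeneous cytotoxicity readout: dead-cell DNA staining by CellTox Green in HepG2 monolayers, fluorescence measured at timed intervals up to 40 h of continuous compound exposure.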

[6] = qHTS assay to identify small molecule antagonists of the androgen receptor (AR) signaling pathway using the MDA cell line in the presence of 0.5 nM R1881 - cell viability counter screen (AID 1259242); further: nearly all actives have a fitted effect of over 45% in size
Summary of the method: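 Cytotoxicity toward MDA-kb2 cells is measured by CellTiter-Fluor live-cell protease fluorescence after 16 hr compound exposure at 37C in the presence of 0.5 nM R1881 stimulator.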

[7] = qHTS assay to identify small molecule phospholipidosis (PLD) inducers (AID 1259344; active means well fitted curve in the direction sought with a large enough effect; an effect the other way counts as inactive or inconclusive)
Summary of the method: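 Phospholipidosis is scored by imaging LipidTOX-stained pits in HepG2 cells exposed to compound for 24 h at 37 C; pit counts and integrated intensities per well and per cell serve as outputs.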

[8] = qHTS assay to identify small molecule HDAC inhibitors (AID 1259364); further: top concentration of the series differs between compounds; nearly all actives have a fitted effect of over 45% in size
Summary of the method: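 Homogeneous cell-based luminescent assay of endogenous class I/II HDAC activity; HCT-116 cells, 2 h compound exposure, 30 min HDAC-Glo development at RT.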

[9] = qHTS assay to identify small molecule HDAC inhibitors - cell viability counter screen (AID 1259365); further: series mostly up to about 92 µM; nearly all actives have a fitted effect of over 50% in size
Summary of the method: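 Wild-type HCT-116 cells were seeded at 1,500 per well, incubated overnight at 37 C, then exposed to compounds in DMSO for 2hr. Viability was read by CellTiter-Glo luminescence after 30min at room temperature.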

[10] = qHTS assay to identify small molecule agonists of the sonic hedgehog signaling (Shh) pathway - cell viability counter screen (AID 1259366); further: nearly all actives have a fitted effect of over 50% in size
Summary of the method: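 NIH/3T3-derived 3T3 Gli1-Luc cells (stable Gli1-responsive firefly luciferase reporter) were seeded, rested 4 hr at 37 C/5% CO2, then exposed to compounds in DMSO for 24 hr; viability was read by CellTiter-Fluor fluorescence in the same wells.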

[11] = qHTS assay to identify small molecule antagonists of the sonic hedgehog signaling (Shh) pathway - cell viability counter screen (AID 1259367); further: nearly all actives have a fitted effect of over 55% in size
Summary of the method: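 Cells: 3T3 Gli1-Luc, 2,000/well, 4 hr pre-incubation. Compounds in DMSO, then conditioned medium. Incubation 24 hr, 37C, 5% CO2. CellTiter-Fluor at 23 hr, 1 hr, fluorescence.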

[12] = qHTS assay to identify small molecule agonists of the sonic hedgehog signaling (Shh) pathway (AID 1259368; calls by dose curve; further: series mostly up to about 92 µM; nearly all actives have a fitted effect of over 15% in size)
Summary of the method: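 Steps: seed 3T3 Gli1-Luc cells, incubate 4 hr at 37 C, pin-transfer compounds in DMSO alongside a positive control, incubate 24 hr, add luciferase detection reagent, wait 30 min at room temperature, read luminescence.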

[13] = qHTS assay to identify small molecule antagonists of the sonic hedgehog signaling (Shh) pathway (AID 1259369; calls by dose curve; further: nearly all actives have a fitted effect of over 45% in size)
Summary of the method: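 Inhibition of Shh signalling is measured as reduced Gli1-response-element firefly luciferase output in an NIH/3T3-derived stable reporter clone stimulated with conditioned medium for 24hr.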

[14] = molecular target: Estrogen receptor beta (Homo sapiens) (UniProt Q92731); experiment: qHTS assay to identify small molecule agonists of the estrogen receptor beta (ER-beta) signaling pathway (AID 1259377; active means well fitted activation curve with a large enough effect in the signal ratio in the repeat runs, not every such curve was filed as active; the % refers to the signal ratio; further: potency means the concentration at half of the fitted maximal effect)
Chain of Estrogen receptor beta (Homo sapiens) (Q92731 whole entry, looked up): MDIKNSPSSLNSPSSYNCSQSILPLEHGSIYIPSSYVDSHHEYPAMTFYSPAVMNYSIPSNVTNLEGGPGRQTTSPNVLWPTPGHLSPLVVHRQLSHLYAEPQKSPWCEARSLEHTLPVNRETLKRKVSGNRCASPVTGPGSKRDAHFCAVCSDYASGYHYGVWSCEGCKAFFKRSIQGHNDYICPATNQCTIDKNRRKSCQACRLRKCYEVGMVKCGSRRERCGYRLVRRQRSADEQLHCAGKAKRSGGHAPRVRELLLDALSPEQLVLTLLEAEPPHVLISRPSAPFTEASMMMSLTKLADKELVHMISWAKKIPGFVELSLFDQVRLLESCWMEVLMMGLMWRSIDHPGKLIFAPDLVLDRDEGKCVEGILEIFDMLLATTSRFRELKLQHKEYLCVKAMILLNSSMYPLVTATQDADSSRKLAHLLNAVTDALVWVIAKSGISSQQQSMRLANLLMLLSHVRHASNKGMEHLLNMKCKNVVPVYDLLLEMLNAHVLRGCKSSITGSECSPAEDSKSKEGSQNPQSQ
Summary of the method: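 ER-beta-UAS-bla HEK293T (GripTite) cells carrying a UAS-driven beta-lactamase reporter, in medium with 2% charcoal-stripped FBS, were exposed to compounds for 16 hr at 37C; LiveBLAzer B/G FRET substrate was then added and fluorescence read after 2 hours at room temperature.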

[15] = molecular target: Estrogen receptor beta (Homo sapiens) (UniProt Q92731); experiment: qHTS assay to identify small molecule antagonists of the estrogen receptor beta (ER-beta) signaling pathway (AID 1259378; active means well fitted inhibition curve with a large enough effect in the signal ratio in the repeat runs, not every such curve was filed as active; the % refers to the signal ratio)
Summary of the method: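 Antagonist mode: compounds added to beta-lactamase reporter HEK293T ER-beta-UAS cells stimulated with E2 (1nM final), 16 hr at 37C. LiveBLAzer B/G FRET substrate, 2 hours room temperature, fluorescence read-out.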

[16] = qHTS assay to identify small molecule agonists of the androgen receptor (AR) signaling pathway in the presence of an antagonist - cell viability counter screen (AID 1259379);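 further: MDA-kb2 human breast cancer cells carrying an MMTV luciferase reporter; series mostly up to about 92 µM; nearly all actives have a fitted effect of over 25% in size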
Summary of the method: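 Fluorescence from CellTiter-Fluor, added after 15 hr and read 1 hr later, gave cell viability. Cells were MDA-kb2 exposed to compounds (15 concentrations) in the presence of 3.0uM nilutamide at 37C, 0% CO2.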

[17] = qHTS assay to identify small molecule agonists of the estrogen receptor beta (ER-beta) signaling pathway - cell viability counter screen (AID 1259380); further: nearly all actives have a fitted effect of over 30% in size
Summary of the method: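 Same-well viability counter screen. Cells: ER-beta-UAS-bla HEK293T, plated 6 hr before compound, in 2% charcoal-stripped FBS. Compound exposure 16 hr, 37C; viability by CellTiter-Glo luminescence after 30 min at room temperature.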

[18] = qHTS assay to identify small molecule antagonists of the estrogen receptor alpha (ER-alpha) signaling pathway using the BG1 cell line in the presence of 0.1 nM 17-beta-estradiol - cell viability counter screen (AID 1259241); further: nearly all actives have a fitted effect of over 40% in size
Summary of the method: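 VM7Luc4E2 cells (endogenous ER-alpha, 4×ERE-luciferase), hormone-starved 5 days in charcoal-stripped FBS, were treated with compounds plus 0.1 nM 17beta-estradiol for 22 hr at 37C; viability read in same wells as CellTiter-Fluor live-cell protease fluorescence.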

[19] = molecular target: Estrogen receptor (Homo sapiens) (UniProt P03372); experiment: qHTS assay to identify small molecule antagonists of the estrogen receptor alpha (ER-alpha) signaling pathway using the BG1 cell line in the presence of 0.1 nM 17-beta-estradiol (AID 1259244); further: nearly all actives have a fitted effect of over 50% in size
Chain of Estrogen receptor (Homo sapiens) (P03372 whole entry, looked up): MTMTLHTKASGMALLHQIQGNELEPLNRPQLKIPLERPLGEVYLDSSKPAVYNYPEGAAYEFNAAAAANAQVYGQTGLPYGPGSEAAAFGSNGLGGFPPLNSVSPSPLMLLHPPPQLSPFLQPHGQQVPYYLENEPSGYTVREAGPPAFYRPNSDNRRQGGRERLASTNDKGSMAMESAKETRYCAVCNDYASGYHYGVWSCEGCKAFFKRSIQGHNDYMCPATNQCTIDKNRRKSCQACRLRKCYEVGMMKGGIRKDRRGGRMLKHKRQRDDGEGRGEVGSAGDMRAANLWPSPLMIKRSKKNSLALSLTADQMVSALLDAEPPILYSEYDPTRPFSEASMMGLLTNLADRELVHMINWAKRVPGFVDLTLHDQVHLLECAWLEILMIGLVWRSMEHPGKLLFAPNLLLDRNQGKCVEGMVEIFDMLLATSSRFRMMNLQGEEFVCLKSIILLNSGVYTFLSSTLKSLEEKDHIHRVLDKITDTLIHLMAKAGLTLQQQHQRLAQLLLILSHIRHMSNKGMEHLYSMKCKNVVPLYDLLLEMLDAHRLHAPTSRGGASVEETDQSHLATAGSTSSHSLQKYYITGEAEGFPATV
Summary of the method: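 After 5 days in hormone-depleted medium (charcoal-stripped serum, no phenol red), VM7Luc4E2 cells were seeded, incubated 24 h, then co-treated with compound and 0.1 nM (final) estradiol for 22 h before luminescence detection.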

[20] = molecular target: Androgen receptor (Homo sapiens) (UniProt P10275); experiment: qHTS assay to identify small molecule antagonists of the androgen receptor (AR) signaling pathway using the MDA cell line in the presence of 0.5 nM R1881 (AID 1259243)
Chain of Androgen receptor (Homo sapiens) (P10275 whole entry, looked up): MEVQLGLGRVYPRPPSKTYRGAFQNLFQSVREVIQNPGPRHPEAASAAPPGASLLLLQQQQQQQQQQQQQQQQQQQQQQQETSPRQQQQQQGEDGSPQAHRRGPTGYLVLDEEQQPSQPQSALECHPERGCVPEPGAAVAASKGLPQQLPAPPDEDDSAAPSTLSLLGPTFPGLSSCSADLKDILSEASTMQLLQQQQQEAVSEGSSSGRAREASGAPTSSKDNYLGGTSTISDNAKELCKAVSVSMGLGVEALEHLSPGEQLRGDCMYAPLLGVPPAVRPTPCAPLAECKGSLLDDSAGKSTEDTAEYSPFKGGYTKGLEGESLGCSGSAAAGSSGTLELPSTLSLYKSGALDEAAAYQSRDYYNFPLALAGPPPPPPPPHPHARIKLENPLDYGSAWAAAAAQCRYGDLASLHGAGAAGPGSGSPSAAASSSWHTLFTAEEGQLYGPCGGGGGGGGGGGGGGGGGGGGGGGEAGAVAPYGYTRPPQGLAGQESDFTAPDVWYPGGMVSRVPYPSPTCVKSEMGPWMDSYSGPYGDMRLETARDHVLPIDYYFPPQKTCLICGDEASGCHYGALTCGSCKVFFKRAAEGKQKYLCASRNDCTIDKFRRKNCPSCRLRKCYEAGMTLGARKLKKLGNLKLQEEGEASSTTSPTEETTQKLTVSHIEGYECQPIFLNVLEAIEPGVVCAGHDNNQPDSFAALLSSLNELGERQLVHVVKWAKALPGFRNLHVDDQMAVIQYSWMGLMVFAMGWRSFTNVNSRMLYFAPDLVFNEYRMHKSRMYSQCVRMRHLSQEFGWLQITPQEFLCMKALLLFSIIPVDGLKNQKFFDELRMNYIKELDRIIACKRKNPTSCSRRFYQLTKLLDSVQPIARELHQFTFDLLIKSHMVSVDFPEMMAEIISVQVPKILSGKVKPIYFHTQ
Summary of the method: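 Steps: seed MDA-kb2 cells, incubate 5 hr at 37C; pin-transfer compounds in DMSO; add R1881 to 0.5 nM final; incubate 16 hr; add ONE-Glo, wait 30 min at room temperature; read luminescence.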

| SMILES | Potency [1] | Potency [2] | Potency [3] | Potency [4] | Potency [5] | outcome [6] | outcome [7] | Potency [8] | outcome [9] | outcome [10] | outcome [11] | outcome [12] | Potency [13] | Potency [14] | Potency [15] | outcome [16] | outcome [17] | outcome [18] | outcome [19] | Potency [20] |
| --- | --- | --- | --- | --- | --- | --- | --- | --- | --- | --- | --- | --- | --- | --- | --- | --- | --- | --- | --- | --- |
| Cn1c(=O)c2[nH]c(Br)nc2n(C)c1=O | inactive | inactive | inactive | inactive | inactive | inactive | inactive | inactive | inactive | inactive | inactive | inactive | inactive | inactive | inactive | inactive | inactive | – | – | – |
| CC1CCc2c(N3CCC(O)CC3)c(F)cc3c(=O)c(C(=O)O)cn1c23 (configuration not stated) | inactive | inactive | inactive | – | inactive | inactive | inactive | inactive | inactive | – | inactive | inactive | inactive | – | – | inactive | inactive | inactive | inactive | – |
| COC(=O)CCCCC(=O)O | inactive | inactive | inactive | inactive | – | inactive | – | inactive | inactive | – | inactive | inactive | inactive | – | – | inactive | inactive | – | inactive | – |
| CCCC(=O)OCCC(C)CCC=C(C)C (configuration not stated) | inactive | inactive | inactive | – | – | inactive | – | inactive | inactive | inactive | inactive | inactive | – | inactive | inactive | inactive | inactive | inactive | – | – |
| C[Si]1(C)O[Si](C)(C)O[Si](C)(C)O[Si](C)(C)O[Si](C)(C)O1 | inactive | inactive | – | inactive | inactive | – | – | inactive | inactive | inactive | inactive | inactive | inactive | – | – | inactive | inactive | inactive | inactive | – |
| CCN1CCCC1CN (configuration not stated) | inactive | inactive | – | inactive | inactive | – | – | inactive | – | inactive | inactive | inactive | inactive | inactive | inactive | inactive | inactive | inactive | inactive | – |
| CN(C)CCOC(=O)C(c1ccccc1)C1(O)CCCC1 (configuration not stated) | inactive | inactive | inactive | – | – | – | inactive | inactive | inactive | inactive | inactive | inactive | inactive | inactive | – | inactive | inactive | – | inactive | – |
| CCC(=O)Oc1ccc2c(c1)CC[C@@H]1[C@@H]2CC[C@@]2(C)[C@H]1C[C@@H](OC(=O)CC)[C@@H]2OC(=O)CC | inactive | inactive | inactive | – | – | – | – | inactive | inactive | inactive | inactive | inactive | – | 0.0211 µM (active) | – | inactive | inactive | inactive | inactive | 8.41 µM (active) |
| CN(C)C(C)(C)CO | inactive | inactive | – | inactive | inactive | inactive | – | – | inactive | inactive | inactive | inactive | inactive | – | – | inactive | inactive | inactive | inactive | – |
| C=CCCCC | inactive | inactive | – | inactive | inactive | inactive | – | – | inactive | inactive | inactive | inactive | inactive | – | – | inactive | inactive | inactive | inactive | – |
| CC1(C)Oc2ccc(C#N)cc2[C@@H](N2CCCC2=O)[C@@H]1O | inactive | inactive | – | inactive | inactive | – | inactive | inactive | – | inactive | inactive | inactive | inactive | – | inactive | inactive | inactive | inactive | inactive | – |
| COS(=O)(=O)O | inactive | inactive | inactive | – | inactive | inactive | – | – | inactive | inactive | inactive | inactive | inactive | – | – | inactive | inactive | inactive | – | – |

— PubChem BioAssay (Tox21)
